Shown are actives, neighbours in structure and some others; about 17% of the full set was active somewhere.
HT1080NT lethal: kills 2HG-producing HT-1080-NT fibrosarcoma cells; HT-1080-NT fibrosarcoma viability, CellTiter-Glo ATP luminescence, 48 h; 1.6% of 360,000 active; Potency, µM (series often up to 46.1 µM), most hits filed as cytotoxic;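 note: NT is the 2HG producing partner of a matched IDH1 knockdown line; nearly all actives have a fitted effect of over 55% in size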
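750 cells/well, RPMI + 5% FBS; 2 h settle, compound pin-transfer, 48 h at 37 degrees C. CellTiter-Glo 10 min RT, luminescence. Normalized to DMSO and media-only wells.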
HepG2 tox: counter-screen for TGF-b inhibitors: cytotoxicity in HepG2 cells; HepG2 CAGA-GFP viability, ATP luminescence, 18 h; Potency, µM (series often up to 46.1 µM), hits mostly cytotoxic; 0.76% of 410,000 active
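HepG2 CAGA-GFP cells (1000/well, DMEM with 1% FBS) received compound, then TGF-beta at 500 pg/mL final, and were incubated 18 hours at 37 degrees C. Viability was read by CellTiter-Glo luminescence. Media-only wells were set as complete cell-killing and DMSO as no toxicity.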
TDP1 cell CPT: growth inhibition of DT40 Tdp1-/-;hTDP1 cells with camptothecin (screen for TDP1 inhibitors); Potency, µM (top dose mostly 46.2 µM), actives largely listed as inhibitors; 12% of 420,000 active; chicken DT40 Tdp1-/-;hTDP1 cells + 20 nM CPT, ATP luminescence, 48 h; note: nearly all actives have a fitted effect of over 55% in size
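Chicken DT40 Tdp1-/- cells complemented with human TDP1, 400 cells/well, exposed to compounds plus 20 nM camptothecin for at least 48 h at 37 C; viability read as ATP content by CellTiter-Glo luminescence.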
TDP1 cell noCPT: qHTS for Inhibitors of human tyrosyl-DNA phosphodiesterase 1 (TDP1): qHTS in cells in absence of CPT; DT40 Tdp1-/- hTDP1 cells, no CPT, ATP luminescence, 48 h; 15% of 420,000 active; Potency, µM (highest dose often 46.2 µM), actives largely listed as inhibitors; note: nearly all actives have a fitted effect of over 55% in size
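A cellular qHTS used chicken DT40 cells lacking endogenous Tdp1 but carrying stably transfected human TDP1. Compounds were applied without camptothecin, and cell growth kinetics were judged by ATP-dependent luminescence after ≥48 hr.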
TGFb SMAD3 inh: TGF-b pathway inhibition. HepG2 CAGA-GFP TGF-b/SMAD3 reporter, GFP fluorescence, 18 h; TGF-beta stimulated, 500 pg/mL final. Potency, µM (doses to about 46.1 µM), hits mostly inhibitors. 1.2% of 410,000 active. AID 588855; note: nearly all actives have a fitted effect of over 65% in size
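Cell-based qHTS in HEPG2 carrying a CAGA-GFP Smad reporter; compounds added before 500 pg/mL final TGF-beta, 18 h incubation at 37 degrees C, GFP fluorescence quantified per cell by imaging cytometry.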
HT1080 IDH1KD tx: kills HT-1080 cells with IDH1 knockdown; Potency, µM (doses to about 46.1 µM), actives largely listed as cytotoxic; 2% of 360,000 active; HT-1080 IDH1 knockdown viability, ATP luminescence, 48 h
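Assay cells: HT-1080 with IDH1 knockdown, 750 per well, RPMI/5% FBS. Exposure: 48 h at 37 °C following 2 h pre-incubation. Read: CellTiter-Glo luminescence; fitted concentration-response, curve class assigned.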
Numbers stand for hits; i = inactive; ? = inconclusive; nt = no result given; ! = not confirmed by another sample; [ ] = remark or other dose. Calls come from the whole dose curve; as a rule, active = well fitted curve in the direction sought with a large enough effect; inconclusive = small, poorly fitted or top-dose-only effect, or another doubt; inactive = no such curve, though single readings can be large; an effect the other way counts as inactive or inconclusive.

SMILES | HT1080NT lethal | HepG2 tox | TDP1 cell CPT | TDP1 cell noCPT | TGFb SMAD3 inh | HT1080 IDH1KD tx
Cn1nc(C(=O)N2CCN(c3ccccc3F)CC2)c2c1-c1ccccc1S(=O)(=O)C2 | i | i | 15µM! | ? | i | i
O=C(CCC(=O)c1cccs1)NCc1cccc(C(F)(F)F)c1 | i | i | i | i | i | i
CC(C)C1C(=O)N(Cc2cn(CC3CCCCC3)nn2)CCS(=O)(=O)N1Cc1ccc(-c2ccc(F)nc2)cc1 (stereo unspecified) | ? | i | ? | 13µM | ? | ?
C[C@@]12CC(=O)NC1N(C(=O)c1cccc(C(F)(F)F)c1)C(c1ccccc1OC(=O)c1cccc(C(F)(F)F)c1)C2 (stereo partly specified) | i | i | ? | ? | 12.6µM | i
Cc1nn(Cc2ccccc2)c2c1C(c1cccnc1)C(C#N)=C(N)O2 (stereo unspecified) | i | i | ? | ? | i | i
CCCCN1C(=O)C(O)(CC(=O)c2ccccc2OC)c2ccccc21 (stereo unspecified) | i | i | i | i | i | i
Cc1oc2ncn(C)c(=O)c2c1C(=O)Nc1ccc(F)cc1 | nt | i | i | i | i | nt
Cc1oc(-c2ccccc2NC(=O)C2CCC2)nc1CNC(=O)c1cccc(C(F)(F)F)c1 | nt | nt | i[9.04 µM] | i | nt | nt
COc1cccc(N2CCN(S(=O)(=O)c3cn(C)c(C)n3)CC2)c1 | nt | i | i | i | i | nt
COc1cc(OC)c(NC(=O)CSc2nc3ccncc3[nH]2)cc1Cl | nt | i | 6.5µM | 5.2µM | ? | nt
COc1ccc(-c2nn(C)c3sc(C(=O)N4CCN(c5cccc(Cl)c5)CC4)cc23)cc1OC | nt | i | 14.6µM | i | i | nt
CCN(Cc1ccccc1)S(=O)(=O)c1ccc(OC)cc1 | i | i | ? | 16µM | ? | i
Cc1ccc(S(=O)(=O)N(C)Cc2ccc(C(=O)N/N=C3\CC(=O)CC(C)(C)C3)cc2)cc1 | i | i | i | i | i | i
Cc1cc2cc(CN(CCN(C)C)C(=S)NCc3ccco3)c(=O)[nH]c2cc1C | ? | i | ? | 13µM | i | ?
CC1C(c2ccccc2)=Nn2c(=O)n(-c3ccccc3)c(=O)n21 (stereo unspecified) | i | i | ? | 23µM | ? | i
CC(=O)c1cccc(NC(=O)c2ccccc2OCc2ccc(F)cc2)c1 | i | i | i | i | i | i
CCCc1nc2ccc(C)cn2c1Cc1cccc(F)c1 | i | i | ? | ? | ? | ?
COc1ccc(-c2cc(NC=O)c3ncc(-c4cccc(OC)c4)n3c2)cc1 | ? | i | 5.8µM | 5.2µM | ? | 9.2µM
O=C(O)CCC1(CCC(=O)O)CCCC(CCC(=O)O)(CCC(=O)O)C1=O | i | i | i | i | i | i
CCCN(CCC)C(=O)CC(c1ccc(F)cc1)c1ccco1 (stereo unspecified) | i | i | ? | 20.6µM | i | i
C#CC(C)(CC)NC(=O)Cn1nnc(-c2ccc(OCc3ccccc3F)cc2)n1 (stereo unspecified) | nt | i | ? | ? | i | nt
CC(Oc1cccc(Cl)c1)C(=O)Nc1ccccc1N1CCCCC1 (stereo unspecified) | i | i | i | i | ? | i
O=C(Nc1ccc(N2C(=O)C3C4C=CC(C4)C3C2=O)cc1)Nc1cccnc1 (stereo unspecified) | i | i | i | i | i | i
O=C(COc1cccc2c1CCN(Cc1ccccc1)C2=O)N1CCCCC1 | i | i | i | ? | i | i
COC(=O)c1c(NC(=O)c2cccc(S(=O)(=O)N3CCN(C)CC3)c2)sc(C)c1C | i | i | 15µM | 15µM | i | i
SMILES | HT1080NT lethal | HepG2 tox | TDP1 cell CPT | TDP1 cell noCPT | TGFb SMAD3 inh | HT1080 IDH1KD tx
Cc1cccc(S(=O)(=O)c2cn(C)c3cc(N4CCN(c5ccccc5)CC4)c(F)cc3c2=O)c1 | nt | i | i | i | i | nt
Cc1nn(-c2ccccc2)c(C)c1-c1nnc(-c2c(C)nn(-c3ccccc3)c2C)o1 | i | i | ? | 18.4µM | i | i
O=C(NC1CCCCC1)C(c1ccccn1)N(C(=O)Cc1cccs1)c1ccc(Cl)cc1 (stereo unspecified) | ? | i | 29.1µM | ? | i | ?
CC(C)C(=O)N1CCC1(C)C(=O)NCc1ccc(C(C)(C)C)cc1 (stereo unspecified) | i | i | ? | ? | i | i
S=Cc1ccc(/C=C/c2ccnc3ccccc23)cc1 | nt | i | ? | ? | i | nt
C=CCc1ccc(OCCCCN2CC(C)OC(C)C2)c(OC)c1 (stereo unspecified) | i | i | ? | ? | i | i
Cc1ccc(Nc2nc3c(S(=O)(=O)c4ccccc4)nnn3c3ccsc23)c(C)c1 | nt | i | ? | ? | i | nt
CC(=O)Nc1ccc(S(=O)(=O)N2CCC(c3ccncc3)CC2)cc1 | nt | i | 5.17µM | 2.59µM | ? | nt
COc1ccc(OC)c(-c2ccnc(-n3ncc(C(=O)N(C)CCO)c3C3CC3)n2)c1 | nt | nt | i | i | nt | nt
O=C(NCCN1CCOCC1)/C(=C/c1ccc(Cl)cc1)NC(=O)c1ccccc1 | i | i | i | i | i | i
Cc1ccc(-c2nc3c(Cl)cc(C(F)(F)F)cn3c2Cc2ccccc2)cc1 | i | i | ? | ? | i | i
COc1cccc(C(=O)NCC(c2cccnc2)N2CCN(c3ccccc3OC)CC2)c1 (stereo unspecified) | i | i | 21µM | 23µM | i | i
C/C(=N\Nc1ccc([N+](=O)[O-])cc1)c1ccc(-n2nncc2C)cc1 | i | i | ? | 21µM | ? | ?
CCCCCCCCCCC[C@@H](C[C@@H]1OC(=O)[C@H]1CCCCCC)OC(=O)[C@H](CC(C)C)NC=O | i | i | ? | 18.4µM | i | i
NN(Cc1ccccc1)C(=S)Nc1ccc(Cl)c(Cl)c1 | i | i | i | i | i | i
CCC(c1nnnn1C1CCCC1)N1CCN(c2cccc(OC)c2)CC1 (stereo unspecified) | i | i | ? | 16.4µM | i | i
CC1Cc2cc(S(=O)(=O)N3CCN(c4ccccc4)CC3)ccc2N1C(=O)C1CC1 (stereo unspecified) | i | i | ? | ? | i | i
COc1ccc(Br)c2c1-c1nc(NC(=O)c3ccccc3F)sc1C2 | nt | i | 21µM | 18µM | i | nt

Assay outcomes from PubChem.
